Data reported in PubChem BioAssay AID1159580 (chemical genetic matrix, 2015).
The whole screen tested about 5,500 compounds, of which about 2,000 (36%) were called active. Another 18% or so got no clear call; they are omitted. No stated cut-off is given here; in the data, active means normalized growth mostly below about 0.91 (no sharp cut-off); inconclusive means no clear call, values can overlap the other calls; inactive means mostly above about 0.92. Some of the results follow.

Assay: chemical genetic growth profiling, strain panel (AID 1159580);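 further: tested at 20 µM; growth read once vehicle control cultures reached saturation at 30 °C; 1 = growth at the plate median or of vehicle wells; lower values mean less growth of the strain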
Settings: S. cerevisiae deletion strains, growth OD
[1] = locus YHR030C, strain SLT2, hits give low values
[2] = locus YHR079C, strain IRE1, hits give low values
[3] = locus YJL095W, strain BCK1, hits give low values
[4] = locus YJR066W, strain TOR1, hits give low values
[5] = locus YLR113W, strain HOG1, hits give low values
[6] = locus YNL183C, strain NPR1, hits give low values
[7] = locus YOR231W, strain MKK1, hits give low values
[8] = locus YPL256C, strain CLN2, hits give low values

Measured: normalized growth

CC(=O)Nc1ccc(S(=O)(=O)c2ccc(NC(C)=O)cc2)cc1
inactive: locus YAL021C, strain ccr4, hits give low values 1.03 | locus YAL026C, strain drs2, hits give low values 1.02 | locus YAL030W, strain snc1, hits give low values 1.02 | locus YBL061C, strain skt5, hits give low values 1.02 | locus YBR009C, strain hhf1, hits give low values 0.997 | locus YBR023C, strain chs3, hits give low values 1.01 | locus YBR171W, strain sec66, hits give low values 1.02 | locus YBR231C, strain swc5, hits give low values 1.02 | locus YBR279W, strain paf1, hits give low values 1.01 | locus YCL011C, strain gbp2, hits give low values 1.01 | locus YCL016C, strain dcc1, hits give low values 0.995 | locus YCL069W, strain vba3, hits give low values 1.02 | locus YCR088W, strain abp1, hits give low values 1.01 | locus YDL005C, strain med2, hits give low values 1.01 | locus YDL040C, strain nat1, hits give low values 1.02 | locus YDR001C, strain nth1, hits give low values 1.02 | locus YDR069C, strain doa4, hits give low values 1.02 | locus YDR137W, strain rgp1, hits give low values 1.03 | locus YDR159W, strain sac3, hits give low values 0.97 | locus YDR195W, strain ref2 1.02 | locus YDR297W, strain sur2, hits give low values 1.01 | locus YDR334W, strain swr1, hits give low values 1.02 | locus YDR335W, strain msn5, hits give low values 1.01 | locus YDR392W, strain spt3, hits give low values 0.998 | locus YEL003W, strain gim4, hits give low values 1.02 | locus YEL037C, strain rad23, hits give low values 1.02 | locus YEL061C, strain CIN8 (second series), hits give low values 1.02 | locus YER015W, strain faa2, hits give low values 1.02 | locus YER016W, strain bim1, hits give low values 0.996 | locus YER111C, strain swi4, hits give low values 1.01 | locus YER155C, strain BEM2 (second series), hits give low values 1.04 | locus YFR010W, strain ubp6, hits give low values 1.01 | locus YGL167C, strain pmr1, hits give low values 1.01 | locus YGL173C, strain kem1, hits give low values 1.02 | locus YGL227W, strain vid30, hits give low values 1.01 | locus YGL240W, strain doc1, hits give low values 1.02 | locus YGL253W, strain hxk2, hits give low values 1 | locus YHR013C, strain ard1, hits give low values 1.03 | locus YHR027C, strain rpn1, hits give low values 1.01 | [1] 1.07 | [2] 1.09 | locus YHR142W, strain chs7, hits give low values 1.02 | locus YJL092W, strain hpr5, hits give low values 1 | locus YJL095W, strain BCK1 (second series), hits give low values 1.01 | [3] 1.01 | locus YJL115W, strain asf1, hits give low values 1.02 | locus YJL129C, strain trk1, hits give low values 0.999 | locus YJL154C, strain vps35, hits give low values 1.02 | locus YJL164C, strain tpk1, hits give low values 1 | locus YJL166W, strain qcr8, hits give low values 1.02 | locus YJL187C, strain SWE1, hits give low values 1.01 | [4] 0.988 | locus YKL160W, strain elf1, hits give low values 1.01 | locus YKR026C, strain gcn3, hits give low values 0.999 | locus YKR091W, strain srl3, hits give low values 1.01 | locus YLL001W, strain dnm1, hits give low values 1.01 | locus YLL026W, hits give low values 1.01 | locus YLL041C, strain sdh2, hits give low values 0.997 | locus YLR027C, strain aat2, hits give low values 1 | [5] 0.972 | locus YLR221C, strain rsa3, hits give low values 0.987 | locus YLR258W, strain gsy2, hits give low values 1.02 | locus YLR262C, strain YPT6 (second series), hits give low values 1.04 | locus YLR320W, strain mms22, hits give low values 1.03 | locus YLR342W, strain FKS1, hits give low values 1.01 | locus YLR357W, strain rsc2, hits give low values 1.01 | locus YLR370C, strain arc18, hits give low values 1.01 | locus YLR384C, strain iki3, hits give low values 1.01 | locus YML120C, strain ndi1, hits give low values 1.03 | locus YMR058W, strain fet3, hits give low values 1.01 | locus YMR125W, strain sto1, hits give low values 1.01 | locus YMR129W, hits give low values 1.02 | locus YMR205C, strain PFK2, hits give low values 1.01 | locus YMR231W, strain pep5, hits give low values 1.01 | locus YNL071W, strain lat1, hits give low values 1.02 | [6] 0.971 | locus YNL209W, strain ssb2, hits give low values 1.01 | locus YNL248C, strain rpa49, hits give low values 1.02 | locus YNL322C, strain KRE1 (second series), hits give low values 1.01 | locus YNR049C, strain mso1, hits give low values 1.01 | locus YOR001W, strain rrp6, hits give low values 1.02 | locus YOR070C, strain gyp1, hits give low values 1.01 | locus YOR080W, strain dia2, hits give low values 1.02 | locus YOR083W, strain WHI5, hits give low values 0.979 | locus YOR106W, strain vam3, hits give low values 1.02 | [7] 1.05 | locus YOR265W, strain rbl2, hits give low values 1.01 | locus YOR270C, strain vph1, hits give low values 1.02 | locus YOR290C, strain snf2, hits give low values 1.01 | locus YPL051W, strain arl3, hits give low values 1.01 | locus YPL078C, strain atp4, hits give low values 1.02 | locus YPL106C, strain sse1, hits give low values 1.02 | locus YPL240C, strain hsp82, hits give low values 1 | [8] 1.08

CC(=O)Nc1ccc(/C=C/[N+](=O)[O-])cc1
active: locus YFR019W, strain FAB1, hits give low values 0.629 | [1] 0.697 | [5] 0.628 | [8] 0.642
inactive: locus YAR019C, strain CDC15, hits give low values 0.977 | locus YBL105C, strain PKC1, hits give low values 0.972 | locus YBR135W, strain CKS1, hits give low values 0.976 | locus YBR136W, strain MEC1, hits give low values 0.964 | locus YBR160W, strain CDC28, hits give low values 0.98 | locus YDL017W, strain CDC7, hits give low values 0.98 | locus YDL028C, strain MPS1, hits give low values 0.973 | locus YDL101C, strain DUN1, hits give low values 0.994 | locus YDL108W, strain KIN28, hits give low values 0.972 | locus YDL132W, strain cdc53, hits give low values 0.975 | locus YDL214C, strain PRR2, hits give low values 0.857 | locus YDR052C, strain DBF4, hits give low values 0.98 | locus YDR054C, strain cdc34, hits give low values 0.974 | locus YDR226W, strain ADK1, hits give low values 0.975 | locus YDR477W, strain SNF1, hits give low values 0.809 | locus YER123W, strain YCK3, hits give low values 0.679 | locus YER133W, strain GLC7, hits give low values 0.806 | locus YFL009W, strain cdc4, hits give low values 0.974 | locus YFL029C, strain CAK1, hits give low values 0.962 | locus YFR003C, strain YPI1, hits give low values 0.982 | locus YFR028C, strain CDC14, hits give low values 0.972 | locus YGR040W, strain KSS1, hits give low values 0.807 | locus YGR052W, strain FMP48, hits give low values 0.843 | locus YGR092W, strain DBF2, hits give low values 0.816 | [2] 0.809 | locus YHR082C, strain KSP1, hits give low values 0.804 | locus YHR205W, strain SCH9, hits give low values 0.723 | locus YIL147C, strain SLN1, hits give low values 0.97 | [3] 0.78 | locus YJL128C, strain PBS2, hits give low values 0.969 | locus YJL157C, strain FAR1, hits give low values 0.844 | locus YJR016C, strain ILV3, hits give low values 0.981 | locus YJR066W, strain TOR1 (second series), hits give low values 0.732 | [4] 0.684 | locus YKL048C, strain ELM1, hits give low values 0.864 | locus YKL067W, strain YNK1, hits give low values 0.852 | locus YKL101W, strain HSL1, hits give low values 0.795 | locus YKL193C, strain SDS22, hits give low values 0.977 | locus YKL203C, strain TOR2, hits give low values 0.852 | locus YLR133W, strain CKI1, hits give low values 0.861 | locus YLR403W, strain SFP1, hits give low values 0.818 | locus YML070W, strain DAK1, hits give low values 0.804 | locus YMR001C, strain CDC5, hits give low values 0.971 | locus YMR205C, strain PFK2 (second series), hits give low values 0.868 | locus YMR277W, strain FCP1, hits give low values 0.976 | locus YNL006W, strain LST8, hits give low values 0.996 | locus YNL020C, strain ARK1, hits give low values 0.88 | locus YNL161W, strain CBK1, hits give low values 0.973 | [6] 0.782 | locus YNL207W, strain RIO2, hits give low values 0.978 | locus YNL222W, strain SSU72, hits give low values 0.975 | locus YNL307C, strain MCK1 (second series), hits give low values 0.78 | locus YOL078W, strain AVO1, hits give low values 0.97 | locus YOL136C, strain PFK27, hits give low values 0.829 | locus YOR061W, strain CKA2, hits give low values 0.882 | locus YOR119C, strain RIO1, hits give low values 0.855 | [7] 0.786 | locus YOR329C, strain SCD5, hits give low values 0.985 | locus YPL031C, strain PHO85, hits give low values 0.794 | locus YPL153C, strain RAD53, hits give low values 0.776 | locus YPL204W, strain HRR25, hits give low values 0.791 | locus YPL209C, strain IPL1, hits give low values 0.98 | locus YPR025C, strain CCL1, hits give low values 0.982 | locus YPR106W, strain ISR1, hits give low values 0.988 | locus YPR111W, strain DBF20, hits give low values 0.984 | strain NNK1, hits give low values 0.999 | strain TSCII, hits give low values 0.969
